Inhibition data for seven compounds are collected here from ChEMBL document CHEMBL1961873, “Compounds: GSK PKIS; Assays: Nanosyn kinase panel” (2012).

The target of test [1] is Mitogen-activated protein kinase 3 (Homo sapiens) (UniProt P27361). The following applies: at 1 µM.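 Also: values are mean percent inhibition of MAPK3.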
The target in test [2] is SRSF protein kinase 3 (Homo sapiens) (UniProt Q9UPE1). The following applies: at 0.1 µM.
Test [3] shares this target. The following applies: at 1 µM.
The target of test [4] is Mitogen-activated protein kinase 14 (Homo sapiens) (UniProt Q16539). The conditions noted are these: at 0.1 µM.
Test [5] has the same target. The following applies: at 1 µM.
For test [6], the target named is Mitogen-activated protein kinase 11 (Homo sapiens) (UniProt Q15759). The conditions noted are these: at 0.1 µM.
For test [7] the target is unchanged. The conditions noted are these: at 1 µM.
For test [8], the target named is T1, Mitogen-activated protein kinase 13 (Homo sapiens) (UniProt O15264).
T1 sequence (whole entry): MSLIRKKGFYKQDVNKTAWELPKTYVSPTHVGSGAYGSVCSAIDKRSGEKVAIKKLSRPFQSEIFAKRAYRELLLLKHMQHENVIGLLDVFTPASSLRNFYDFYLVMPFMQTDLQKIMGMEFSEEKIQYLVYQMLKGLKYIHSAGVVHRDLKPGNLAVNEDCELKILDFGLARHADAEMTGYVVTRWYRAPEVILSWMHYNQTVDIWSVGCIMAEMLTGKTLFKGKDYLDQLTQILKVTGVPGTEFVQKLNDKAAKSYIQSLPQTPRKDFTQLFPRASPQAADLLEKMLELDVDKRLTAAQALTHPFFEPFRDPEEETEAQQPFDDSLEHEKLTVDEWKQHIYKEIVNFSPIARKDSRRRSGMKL
The conditions noted are these: at 0.1 µM.

Test [9] has as its target T1, Mitogen-activated protein kinase 13 (Homo sapiens). The following applies: at 1 µM.
The target of test [10] is T2, Mitogen-activated protein kinase 12 (Homo sapiens) (UniProt P53778).
T2 sequence (whole entry): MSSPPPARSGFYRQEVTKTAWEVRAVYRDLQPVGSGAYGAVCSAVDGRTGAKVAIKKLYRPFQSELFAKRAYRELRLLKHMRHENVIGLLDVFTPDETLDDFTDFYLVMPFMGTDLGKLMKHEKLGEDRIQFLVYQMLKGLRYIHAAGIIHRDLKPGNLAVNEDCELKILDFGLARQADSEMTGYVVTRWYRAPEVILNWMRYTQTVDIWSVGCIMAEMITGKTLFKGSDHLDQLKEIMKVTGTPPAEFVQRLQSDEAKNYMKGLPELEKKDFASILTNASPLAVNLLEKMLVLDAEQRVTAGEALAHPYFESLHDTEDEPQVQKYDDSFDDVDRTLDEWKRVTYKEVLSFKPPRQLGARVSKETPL
The following applies: at 0.1 µM.

The target in test [11] is T2, Mitogen-activated protein kinase 12 (Homo sapiens). The following applies: at 1 µM.
Test [12] concerns the target SRSF protein kinase 1 (Homo sapiens) (UniProt Q96SB4). The following applies: at 0.1 µM.
The target is the same in test [13]. The conditions noted are these: at 1 µM.
Test [14] has as its target Phosphatidylinositol 4,5-bisphosphate 3-kinase catalytic subunit alpha isoform (Homo sapiens) (UniProt P42336). The following applies: at 0.1 µM.
The target is the same in test [15]. The conditions noted are these: at 1 µM.
For test [16], the target named is T3, Phosphatidylinositol 4,5-bisphosphate 3-kinase catalytic subunit delta isoform (Homo sapiens) (UniProt O00329).
T3 sequence (whole entry): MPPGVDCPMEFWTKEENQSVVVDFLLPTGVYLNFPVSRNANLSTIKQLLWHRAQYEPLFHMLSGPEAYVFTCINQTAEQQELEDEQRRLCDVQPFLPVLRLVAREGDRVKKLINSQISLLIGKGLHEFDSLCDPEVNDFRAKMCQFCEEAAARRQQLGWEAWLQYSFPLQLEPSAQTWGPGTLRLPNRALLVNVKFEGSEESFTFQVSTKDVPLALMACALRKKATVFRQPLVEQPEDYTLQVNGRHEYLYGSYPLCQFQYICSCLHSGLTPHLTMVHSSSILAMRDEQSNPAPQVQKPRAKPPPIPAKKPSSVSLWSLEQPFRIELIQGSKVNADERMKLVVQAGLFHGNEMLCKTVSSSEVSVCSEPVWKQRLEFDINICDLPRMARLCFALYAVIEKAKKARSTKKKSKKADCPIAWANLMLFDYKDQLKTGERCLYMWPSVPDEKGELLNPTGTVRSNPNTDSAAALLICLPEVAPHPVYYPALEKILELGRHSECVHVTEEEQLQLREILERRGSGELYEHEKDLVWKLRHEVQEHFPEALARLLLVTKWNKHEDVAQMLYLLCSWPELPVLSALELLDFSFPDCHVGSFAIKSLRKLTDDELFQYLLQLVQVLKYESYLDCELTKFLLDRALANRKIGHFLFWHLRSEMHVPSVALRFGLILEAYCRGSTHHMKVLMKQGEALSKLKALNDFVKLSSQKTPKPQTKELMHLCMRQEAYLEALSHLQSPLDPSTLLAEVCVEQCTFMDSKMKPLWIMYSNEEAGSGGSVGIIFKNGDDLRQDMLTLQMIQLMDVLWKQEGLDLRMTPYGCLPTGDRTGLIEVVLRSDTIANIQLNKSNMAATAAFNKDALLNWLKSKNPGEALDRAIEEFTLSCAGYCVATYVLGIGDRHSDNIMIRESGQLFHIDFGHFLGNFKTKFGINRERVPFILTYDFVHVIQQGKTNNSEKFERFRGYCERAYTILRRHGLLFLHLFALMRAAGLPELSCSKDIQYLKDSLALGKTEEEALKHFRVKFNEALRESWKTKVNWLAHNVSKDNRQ
The following applies: at 0.1 µM.

Test [17] has as its target T3, Phosphatidylinositol 4,5-bisphosphate 3-kinase catalytic subunit delta isoform (Homo sapiens). The conditions noted are these: at 1 µM.
Test [18] addresses Phosphatidylinositol 4-kinase beta (Homo sapiens) (UniProt Q9UBF8). The following applies: at 0.1 µM.
Test [19] has the same target. The conditions noted are these: at 1 µM.
The target in test [20] is Sphingosine kinase 1 (Homo sapiens) (UniProt Q9NYA1). The following applies: at 0.1 µM.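 Also: mean percent inhibition of SPHK1 activity, measured within the GSK PKIS screening panel.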

Each structure is given as a SMILES string.

SRSF protein kinase 1 (Homo sapiens), sequence (Q96SB4 whole entry): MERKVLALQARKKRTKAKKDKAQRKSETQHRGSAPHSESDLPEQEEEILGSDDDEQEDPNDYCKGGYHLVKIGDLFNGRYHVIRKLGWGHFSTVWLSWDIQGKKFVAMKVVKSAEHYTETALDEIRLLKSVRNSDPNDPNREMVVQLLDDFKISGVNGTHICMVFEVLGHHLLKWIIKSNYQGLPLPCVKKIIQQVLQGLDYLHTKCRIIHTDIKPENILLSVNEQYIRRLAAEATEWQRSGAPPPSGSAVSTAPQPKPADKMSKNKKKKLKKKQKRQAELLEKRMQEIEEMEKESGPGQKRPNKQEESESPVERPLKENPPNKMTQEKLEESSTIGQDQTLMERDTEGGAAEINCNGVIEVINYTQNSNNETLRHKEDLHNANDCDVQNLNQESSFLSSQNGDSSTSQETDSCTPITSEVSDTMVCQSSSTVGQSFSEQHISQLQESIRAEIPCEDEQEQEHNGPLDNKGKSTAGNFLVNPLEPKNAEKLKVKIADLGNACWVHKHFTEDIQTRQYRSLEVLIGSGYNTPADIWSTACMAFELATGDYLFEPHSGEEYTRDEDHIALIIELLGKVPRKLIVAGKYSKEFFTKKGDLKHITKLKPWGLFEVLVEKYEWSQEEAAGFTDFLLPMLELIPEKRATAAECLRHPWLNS
Phosphatidylinositol 4-kinase beta (Homo sapiens), sequence (Q9UBF8 2-816 limits assumed): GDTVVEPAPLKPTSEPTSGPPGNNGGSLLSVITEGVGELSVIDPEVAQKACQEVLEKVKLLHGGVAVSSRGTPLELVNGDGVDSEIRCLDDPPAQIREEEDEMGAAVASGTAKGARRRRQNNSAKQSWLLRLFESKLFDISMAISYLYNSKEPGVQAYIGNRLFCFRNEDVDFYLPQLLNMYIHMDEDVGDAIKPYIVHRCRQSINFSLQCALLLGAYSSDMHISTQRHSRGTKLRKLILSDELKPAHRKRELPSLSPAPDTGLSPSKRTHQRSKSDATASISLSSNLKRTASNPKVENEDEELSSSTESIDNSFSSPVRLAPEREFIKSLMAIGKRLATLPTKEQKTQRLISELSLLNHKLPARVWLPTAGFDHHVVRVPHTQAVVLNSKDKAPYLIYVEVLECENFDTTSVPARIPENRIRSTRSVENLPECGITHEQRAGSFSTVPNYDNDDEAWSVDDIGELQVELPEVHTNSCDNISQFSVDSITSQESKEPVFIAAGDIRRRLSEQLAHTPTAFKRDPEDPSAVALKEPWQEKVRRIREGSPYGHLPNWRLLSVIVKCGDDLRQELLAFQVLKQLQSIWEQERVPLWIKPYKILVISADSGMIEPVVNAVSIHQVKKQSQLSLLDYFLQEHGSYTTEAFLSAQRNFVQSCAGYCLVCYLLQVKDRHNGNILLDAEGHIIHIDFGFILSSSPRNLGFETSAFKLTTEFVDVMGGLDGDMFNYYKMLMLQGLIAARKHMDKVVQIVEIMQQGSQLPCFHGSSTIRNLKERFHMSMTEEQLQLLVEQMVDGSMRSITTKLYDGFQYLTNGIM
Mitogen-activated protein kinase 11 (Homo sapiens), sequence (Q15759 whole entry): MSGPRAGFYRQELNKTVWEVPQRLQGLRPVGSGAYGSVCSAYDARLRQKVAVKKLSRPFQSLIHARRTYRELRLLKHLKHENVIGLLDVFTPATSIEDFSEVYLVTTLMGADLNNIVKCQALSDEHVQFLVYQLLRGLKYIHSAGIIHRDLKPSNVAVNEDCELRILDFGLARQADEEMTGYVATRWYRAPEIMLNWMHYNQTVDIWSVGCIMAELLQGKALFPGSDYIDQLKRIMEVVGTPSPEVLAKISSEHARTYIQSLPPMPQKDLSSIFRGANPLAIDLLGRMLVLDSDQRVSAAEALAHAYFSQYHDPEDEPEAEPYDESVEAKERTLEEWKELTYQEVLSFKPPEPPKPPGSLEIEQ
SRSF protein kinase 3 (Homo sapiens), sequence (Q9UPE1 whole entry): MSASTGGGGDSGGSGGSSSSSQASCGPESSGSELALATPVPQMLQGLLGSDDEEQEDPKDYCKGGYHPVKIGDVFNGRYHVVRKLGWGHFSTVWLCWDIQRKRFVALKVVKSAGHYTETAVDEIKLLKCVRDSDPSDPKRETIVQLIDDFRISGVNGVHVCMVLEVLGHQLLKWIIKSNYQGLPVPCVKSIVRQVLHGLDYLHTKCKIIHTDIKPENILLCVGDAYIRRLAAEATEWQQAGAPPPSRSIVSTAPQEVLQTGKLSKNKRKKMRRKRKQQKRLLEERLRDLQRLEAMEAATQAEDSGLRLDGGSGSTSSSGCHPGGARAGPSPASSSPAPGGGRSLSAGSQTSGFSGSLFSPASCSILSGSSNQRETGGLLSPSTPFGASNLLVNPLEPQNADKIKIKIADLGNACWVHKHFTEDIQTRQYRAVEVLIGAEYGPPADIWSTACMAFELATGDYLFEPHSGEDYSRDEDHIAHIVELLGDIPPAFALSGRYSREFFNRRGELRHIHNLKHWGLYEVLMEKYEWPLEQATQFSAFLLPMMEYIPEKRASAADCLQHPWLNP
Sphingosine kinase 1 (Homo sapiens), sequence (Q9NYA1 whole entry): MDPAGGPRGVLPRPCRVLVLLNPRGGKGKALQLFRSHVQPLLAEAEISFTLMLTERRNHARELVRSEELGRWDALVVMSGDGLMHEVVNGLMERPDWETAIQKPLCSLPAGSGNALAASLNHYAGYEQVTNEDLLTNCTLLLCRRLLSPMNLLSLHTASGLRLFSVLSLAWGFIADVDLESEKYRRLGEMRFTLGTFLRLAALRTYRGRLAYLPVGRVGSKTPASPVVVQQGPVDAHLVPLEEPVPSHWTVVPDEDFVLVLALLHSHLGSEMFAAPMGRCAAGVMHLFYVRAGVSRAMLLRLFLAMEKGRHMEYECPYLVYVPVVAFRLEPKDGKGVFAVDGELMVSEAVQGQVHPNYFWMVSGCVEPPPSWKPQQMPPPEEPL
Mitogen-activated protein kinase 14 (Homo sapiens), sequence (Q16539 whole entry): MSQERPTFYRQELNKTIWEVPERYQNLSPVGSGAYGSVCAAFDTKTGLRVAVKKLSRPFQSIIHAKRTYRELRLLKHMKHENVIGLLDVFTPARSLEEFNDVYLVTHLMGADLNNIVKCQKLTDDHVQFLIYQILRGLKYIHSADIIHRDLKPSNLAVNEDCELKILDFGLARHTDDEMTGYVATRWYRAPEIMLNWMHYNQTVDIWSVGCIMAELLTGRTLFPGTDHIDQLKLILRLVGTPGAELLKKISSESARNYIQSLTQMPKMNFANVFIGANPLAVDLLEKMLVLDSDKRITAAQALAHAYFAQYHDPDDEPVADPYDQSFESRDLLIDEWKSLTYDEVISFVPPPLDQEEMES
Phosphatidylinositol 4,5-bisphosphate 3-kinase catalytic subunit alpha isoform (Homo sapiens), sequence (P42336 whole entry, canonical isoform): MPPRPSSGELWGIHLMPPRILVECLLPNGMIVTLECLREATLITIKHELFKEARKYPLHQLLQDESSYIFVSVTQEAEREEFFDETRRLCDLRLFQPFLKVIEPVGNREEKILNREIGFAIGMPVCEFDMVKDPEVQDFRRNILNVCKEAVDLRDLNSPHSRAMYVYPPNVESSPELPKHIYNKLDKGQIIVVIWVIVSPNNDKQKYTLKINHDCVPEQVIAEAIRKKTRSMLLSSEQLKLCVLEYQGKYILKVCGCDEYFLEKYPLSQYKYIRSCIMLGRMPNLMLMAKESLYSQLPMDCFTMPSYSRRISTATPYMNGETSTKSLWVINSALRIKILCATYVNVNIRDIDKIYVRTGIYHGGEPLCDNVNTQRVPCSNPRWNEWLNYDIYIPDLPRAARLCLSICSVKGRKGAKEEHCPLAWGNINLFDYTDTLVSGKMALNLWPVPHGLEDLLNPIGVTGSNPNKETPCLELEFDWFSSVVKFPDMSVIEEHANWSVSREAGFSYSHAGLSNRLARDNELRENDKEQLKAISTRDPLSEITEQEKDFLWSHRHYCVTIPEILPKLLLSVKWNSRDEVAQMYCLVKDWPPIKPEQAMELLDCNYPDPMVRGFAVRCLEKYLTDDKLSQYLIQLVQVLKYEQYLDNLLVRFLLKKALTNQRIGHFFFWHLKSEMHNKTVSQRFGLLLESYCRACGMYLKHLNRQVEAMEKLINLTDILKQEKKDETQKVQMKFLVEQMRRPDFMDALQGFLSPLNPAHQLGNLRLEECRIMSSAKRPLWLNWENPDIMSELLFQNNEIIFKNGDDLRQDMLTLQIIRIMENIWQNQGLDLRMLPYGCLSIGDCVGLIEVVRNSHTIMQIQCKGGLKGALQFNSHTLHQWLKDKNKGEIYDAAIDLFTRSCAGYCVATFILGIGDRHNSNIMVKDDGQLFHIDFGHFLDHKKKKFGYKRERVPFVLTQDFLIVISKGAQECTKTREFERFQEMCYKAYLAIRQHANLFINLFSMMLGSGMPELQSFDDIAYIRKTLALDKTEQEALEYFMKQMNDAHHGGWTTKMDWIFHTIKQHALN
Mitogen-activated protein kinase 3 (Homo sapiens), sequence (P27361 whole entry): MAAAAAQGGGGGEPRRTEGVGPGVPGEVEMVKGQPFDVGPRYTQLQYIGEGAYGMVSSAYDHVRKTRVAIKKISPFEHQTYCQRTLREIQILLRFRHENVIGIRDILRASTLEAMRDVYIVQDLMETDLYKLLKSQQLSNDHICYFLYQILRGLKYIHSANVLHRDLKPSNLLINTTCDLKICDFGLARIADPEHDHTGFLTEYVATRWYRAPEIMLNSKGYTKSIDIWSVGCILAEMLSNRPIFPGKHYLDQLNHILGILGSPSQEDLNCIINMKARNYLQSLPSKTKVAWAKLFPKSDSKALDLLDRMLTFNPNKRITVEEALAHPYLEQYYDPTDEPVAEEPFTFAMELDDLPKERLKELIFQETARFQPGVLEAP

For the compound `COc1ccc2ncn(-c3cc(O[C@H](C)c4ccccc4Cl)c(C(N)=O)s3)c2c1`, the inhibition in [1] was 3.04%; in test [2] it was -3.56%; in [3], -0.27%; in test [4], 6.99%; in [5], 6.3%; in test [6], 2.23%. Moreover, the inhibition in [7] is 4.3%; in [8] it was 5.14%; in test [9] it was 4.31%; in test [10], 3.31%; in [11], 4.09%; in test [12], -1.6%. Besides, the inhibition in test [13] was -1.38%; in test [14], 3.9%; in [15], 4.87%; in test [16] it was 1.95%; in [17], 17.5%; in [18], 1.3%. Also, the inhibition in test [19] was -2.87%; in test [20], 1.65%.

`CS(=O)(=O)CCNCc1ccc(-c2ccc3ncnc(Nc4ccc(OCc5ccccc5)c(Br)c4)c3c2)o1`: the inhibition was 4.46% in test [1]; -5.29% in test [2]; -0.77% in test [3]; 6.51% in test [4]; 5.46% in test [5]; 3.98% in test [6]. Further, the inhibition in test [7] is 5.45%; in test [8], 4.88%; in test [9], 3.53%; in test [10] it was 3.43%; in [11], 3.4%; in [12], -3.23%. Besides, the inhibition is -2.26% in [13]; 3.6% in test [14]; 1.93% in test [15]; 0.72% in [16]; 2.81% in test [17]; -4.04% in [18]. For the same compound, the inhibition in test [19] is -0.22%; in test [20], -0.92%.

For the compound `c1ccc(-c2n[nH]cc2-c2ccnc(-c3ccc(OCCN4CCOCC4)cc3)c2)nc1`, the inhibition is -2.62% in [1]; 2.38% in test [2]; 0.78% in test [3]; 3.12% in test [4]; 28.9% in test [5]; -0.65% in test [6]. In addition, the inhibition in [7] is 5.15%; in test [8], 5.65%; in test [9], -0.43%; in test [10], 3.09%; in test [11], 0.29%; in [12], 2.99%. Further, the inhibition in test [13] is -0.67%; in [14], 0.37%; in test [15] it was 0.17%; in test [16], 2.7%; in test [17], 3.02%; in test [18] it was -0.93%. Also, the inhibition in test [19] was -1.19%; in test [20], -5.06%.

As to `Clc1ccc(CNc2nccc(-c3cnn4ncccc34)n2)cc1`, the inhibition is 1.44% in test [1]; -0.1% in test [2]; -3.75% in test [3]; 2.58% in test [4]; 7.97% in test [5]; 1.06% in test [6]. Further, the inhibition was 6.53% in test [7]; -0.19% in [8]; 2.4% in [9]; 0.66% in test [10]; 1.18% in test [11]; 0.9% in test [12]. Also, the inhibition in test [13] was 1.1%; in [14], -1.31%; in test [15], 0.56%; in test [16], -0.61%; in [17], 1.79%; in [18], 2.18%. Also, the inhibition is 1.28% in test [19] and -0.17% in [20].

Take `CN(c1ccc(NC(=O)Nc2c(Cl)cccc2Cl)cc1)c1ccnc(Nc2cccc(CS(C)(=O)=O)c2)n1`: the inhibition turned out to be 4.66% in [1]; 0.97% in [2]; 2.4% in [3]; 2.39% in test [4]; 3.34% in [5]; 1.5% in test [6]. Further, the inhibition in test [7] is 4.6%; in test [8] it was 1.53%; in test [9], 1.46%; in test [10], -0.44%; in [11], -0.86%; in test [12], -0.25%. In addition, the inhibition in test [13] is 2.16%; in test [14], 0.53%; in test [15], -1.22%; in test [16], 0.12%; in [17] it was -1.62%; in test [18] it was 3.66%. Further, the inhibition in test [19] is 3.73%; in test [20] it was -0.6%.

Regarding `COc1cccc(-n2cnc3c(N/N=C/c4ccncc4)ncnc32)c1`, the inhibition in test [1] is 2.27%; in test [2], -0.93%; in test [3], 0.28%; in test [4], 2.63%; in [5], -0.98%; in test [6] it was 1.35%. Also, the inhibition in test [7] was 0.89%; in test [8], -0.64%; in test [9], -2.04%; in test [10], -1.4%; in test [11], -1.27%; in test [12], 1.41%. In addition, the inhibition is 4.2% in [13]; -0.19% in test [14]; -3.79% in [15]; -1.29% in test [16]; -2.3% in [17]; 5.84% in [18]. The inhibition in test [19] is -1.85%; in test [20], -0.37%.

For `CCS(=O)(=O)c1ccc(OC)c(Nc2ncc(-c3cccc(-c4ccccc4F)c3)o2)c1`, the inhibition was found to be 0.15% in test [1]; 0.74% in [2]; 1.45% in [3]; 5.17% in test [4]; 8.57% in test [5]; 0.03% in test [6]. Further, the inhibition was 4.77% in test [7]; 3.85% in [8]; -0.94% in [9]; -2.59% in test [10]; 0.18% in [11]; 0.1% in test [12]. Besides, the inhibition was 2.33% in [13]; 1.85% in test [14]; 2.73% in test [15]; 2.24% in [16]; 5.89% in test [17]; -1.01% in [18]. For the same compound, the inhibition in [19] is -4.05%; in [20], 4.17%.
